# A549 viability – Nrf2 qHTS screen for inhibitors: counterscreen for cytotoxicity | A549 ARE-Fluc cells, CellTiter-Fluor viability, 18-24 h | actives 0.16% (n = 390,000) | AID 504648, 2011 | Potency, µM (titrated, usually from 46 µM), for the others: top-dose activity change, negative = cytotoxicity, actives largely listed as inhibitors; also: % is scaled to controls: 0 for no effect and ±100 for the full control effect
#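 Cytotoxicity counterscreen: CellTiter-Fluor fluorescence was measured in A549 ARE_Fluc cells after 18-24 h of compound exposure in a concentration series. The subsequent BugLite luminescent read reports ARE-luciferase activity.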
# PINK1 expr mod – A Quantitative High throughput Screen to Identify Chemical Modulators of PINK1 Expression; Potency, µM (series often up to 76.6 µM), for inactives: at the highest dose activation (PINK1 increase), usual class: activators; PINK1 immunofluorescence, high-content cytometry, 24 h; actives 0.2% (n = 410,000); active = well fitted activation curve with a large enough effect; inconclusive = small, poorly fitted or top-dose-only effect; cell line not stated here; also: % of control where 0% means no effect; nearly all actives have a fitted effect of over 65% in size
#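 Stable cell line treated 24 h with compounds at 5 concentrations (CCCP controls), then fixed and immunostained for PINK1 plus nuclear and cell stains; PINK1 immunofluorescence quantified by laser-scanning microplate cytometry.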
# Nrf2 ARE act – qHTS of Nrf2 Activators; Potency, µM (highest dose often 46.1 µM), without a hit: at the highest dose activation, actives largely listed as activators; actives 0.31% (n = 410,000); AREc32 ARE-luciferase reporter (MCF7-derived line), luminescence, 24 h; AID 624171, 2012; also: % of control where 0% means no effect; nearly all actives have a fitted effect of over 65% in size
#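 Reporter line AREc32 (ARE-Fluc), seeded overnight in OPTI-MEM with 5% FBS; compound pin-transferred, 24 hr at 37 deg C, 5% CO2; luminescent read-out.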
# Nrf2 block – Nrf2 qHTS screen for inhibitors. A549 ARE-Fluc reporter, luciferase luminescence, 18-24 h. Potency, µM (highest dose often 46 µM), without a hit: top-dose activity change, negative = inhibition, hits mostly inhibitors. actives 2.1% (n = 360,000). AID 504444, 2011; also: % is scaled to controls: 0 for no effect and ±100 for the full control effect; nearly all actives have a fitted effect of over 60% in size
#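 Two sequential reads on A549 ARE_Fluc cells exposed to compound for 18-24 h: a CellTiter-Fluor fluorescence read for viability, then a luciferase luminescence read for Nrf2/ARE activity.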
# Epigenetic reg – Quantitative High-Throughput Screen for Regulators of Epigenetic Control. Potency, µM (doses to about 53.9 µM), without a hit: top-dose GFP activation, actives largely listed as activators. AID 1865, 2009. actives 0.2% (n = 280,000). murine LDR cells, GFP reporter derepression, 30 h; also: % of control where 0% means no effect; nearly all actives have a fitted effect of over 60% in size
#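 Derepression of a silenced CMV-GFP reporter in murine LDR cells is scored by enumerating GFP-positive cells with a laser-scanning microplate cytometer after 30 hours of treatment at 37 C.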
# Numbers without * were called inactive; ? = inconclusive; / = not tested or not shown; [ ] = dose if it differs, or a comment. Only some compounds are listed: those with a hit (about 2.4% of all), similar ones and a draw of the others. Unless noted, calls follow the shape of the dose curve; as a rule, active = well fitted curve in the direction sought with a large enough effect; inconclusive = small, poorly fitted or top-dose-only effect, or another doubt; inactive = no such curve, though single readings can be large; an effect the other way counts as inactive or inconclusive. Potency is read from the fitted curve at half-maximal effect.
SMILES,A549 viability,PINK1 expr mod,Nrf2 ARE act,Nrf2 block,Epigenetic reg
COC(=O)[C@@H]1CCCN1C(=O)c1cnn(-c2ncc3c(n2)-c2ccccc2CCC3)c1C1CC1,/,2.8%,/,/,/
O=C(Cc1ccc2ccccc2c1)NO,/,1.7%,/,/,/
CCOc1cc(C2NC(=O)c3c(sc4c3CCN(C)C4)N2)ccc1OC(=O)c1ccccc1Cl (configuration not stated),-6.8%,2.3%,-2.1%,8.2µM*,-6.2%
O=C(CN1C(=O)c2ccccc2S1(=O)=O)c1cccc(Br)c1,-1.3%,2.3%,0.5%,-40.1%,/
O=[N+]([O-])c1ccc(-c2nc(=S)c3c(o2)CCCC3)cc1,-0.4%,1.9%,0.8%,22.8%,0.0%
COc1ccc(-n2nc(C(=O)NCC(=O)Nc3cccc(Cl)c3)c3ccccc3c2=O)cc1OC,-17.9%,8.8%,0.3%,14.6µM*,/
COc1ccc(-c2nc(CCNC(=O)c3c(F)cccc3Cl)cs2)cc1,11.3%,0.4%,0.2%,/,0.0%
Cc1cccc(C(=O)NCC(=O)OC(C(=O)Nc2cc(C(F)(F)F)ccc2Cl)c2ccccc2)c1 (configuration not stated),-1.5%,/,/,8.1%,/
COC(=O)CCS(=O)(=O)c1nc(-c2ccccc2)cc(C(F)(F)F)n1,?,-4.7%[38.3 µM],?,?,1.6%
c1ccc2c(-c3nc(-c4ccncc4)no3)cccc2c1,19.3%,-5.9%[38.3 µM],24.9%,?,1.2%
CN(C)CCCO[C@H]1C([C@H](O)CO)O[C@@H]2OC(C)(C)O[C@@H]21 (some centres not stated),/,/,/,/,-1.2%
CC(C)(C)NC(=O)C(c1ccncc1)N(CC1CCCO1)C(=O)Cn1nnc(-c2ccc(F)cc2)n1 (configuration not stated),1.3%,-1.4%,-0.6%,-0.6%,0.0%
Cc1ccccc1CS(=O)(=O)c1cnc2ccccc2n1,-0.4%,1.8%,8.91µM*,-12.5%,-0.6%
O=C(CSCc1cccc(CSCC(=O)Nc2ccc3ccccc3c2)n1)Nc1ccc2ccccc2c1,-21.8%,-0.4%,0.5%,13µM*,-0.3%
CCOC(=O)c1[nH]c(C)c(CCC(=O)NCc2ccc(N(C)C)cc2)c1C,19.1%,-1.0%,-0.9%,/,3.7%
CC(=O)c1c(C)[nH]c(C(=O)COC(=O)COc2ccccc2)c1C,-3.2%,2.5%,0.1%,-1.1%,/
CCC(C)c1ccccc1NC(=O)COC(=O)c1ccc2[nH]c3c(c2c1)CCCC3 (configuration not stated),?,?,1.7%[9.22 µM],20.6µM*,-0.9%
COc1ccccc1CNC(=O)c1ccc2[nH]c(C)c(C)c2c1,15.6%,0.1%,6.6%,/,1.1%
C/C(=N\Nc1nc2ccccc2nc1C)c1ccccc1O,-13.5%,?,6.1%,-0.1%,?
Cc1ccc2c(CC(=O)N3CCOc4ccc(CN5CCOCC5)cc4C3)cc(=O)oc2c1,/,-0.4%,/,/,/
CC(C)c1ccc(S(=O)(=O)Nc2cc3c(cc2NCc2ccccc2)n(C)c(=O)n3C)cc1,-10.3%,2.5%,6.4%,25.9µM*,0.0%
COC(=O)CSCc1nc2ccccc2[nH]c1=O,4.2%,0.6%,5.1%,?,25.1µM*
COc1ccc(C(=O)NCCc2ccccc2)cc1OC,0.5%,-0.5%,1.2%,?,/
COc1ccc(C2Nc3ccccc3C(=O)N2Cc2cccc(Cl)c2)cc1COc1ccc(NC(C)=O)cc1 (configuration not stated),-15.7%,/,/,23.1µM*,/
O=C(NCc1ccco1)c1cc2cc3ccc(Cl)cc3nc2o1,?,2.9%,11.6%,23.1µM*,0.0%
SMILES,A549 viability,PINK1 expr mod,Nrf2 ARE act,Nrf2 block,Epigenetic reg
OC1CCN(c2c3c(nc4cc(-c5cccc(F)c5)nn24)CCCC3)CC1,?,/,7.7%,23.1µM*,0.0%
CO[C@H]1[C@H](NC(=O)c2ccsc2)c2ccccc2C12CCN(Cc1c(O)ccc3ccccc13)CC2,/,0.5%,/,/,/
Cc1ccc(S/C=C\C(=O)c2ccccc2)cc1,1.2%[1.84 µM],12.6µM*,?,70.0%,2.9%
COC(=O)/C(=C\c1cccnc1)NC(=O)c1ccc(OCc2ccccc2)cc1,-2.4%,1.2%,0.4%,16.4µM*,/
COc1ccc(-c2cc(=O)c3c(OC)c(OC)c(OC)c(OC)c3o2)cc1OC,?,0.6%,9.3%,2.1%,-0.9%
COC(=O)c1cn(NC(=O)c2cc([N+](=O)[O-])ccc2F)c(=O)c2ccccc12,-16.1%,0.1%,17.6%,5.17µM*,-2.2%
COc1ccc(-c2csc(NC(=O)CSCc3c(C)noc3C)n2)cc1OC,-7.9%,1.3%,2.5%,23.1µM*,/
COCCNc1nc2c(c(=O)n(C)c(=O)n2C)n1Cc1c(F)cccc1Cl,-7.1%,0.1%,-1.1%,18.4µM*,1.2%
COc1ccc(CCNC(=O)c2ccc3nc(-c4ccco4)c(-c4ccco4)nc3c2)cc1OC,-19.4%,1.9%,3.3%,23.1µM*,-1.8%
COc1ccc(-c2csc(NC(=O)Cc3ccccc3F)n2)cc1OC,?,-1.1%,2.9%,20.6µM*,/
COc1ccc(-n2ccc(-c3sc(NCc4cc(OC)c5c(c4)OCO5)nc3C)n2)cc1,/,-0.5%,/,/,/
O=C(Nc1cccc(OCc2cc(=O)n3c4c(sc3n2)CCCC4)c1)c1ccc(F)cc1,-3.0%,17.4%,-0.9%,5.6%,25.1µM*
C(=N\Nc1nc(-c2cccnc2)nc2ccccc12)/c1ccccc1,-10.9%,-0.7%,4.9%,-1.8%,0.1%
COc1cccc(NC(=O)C(OC(=O)CNC(=O)c2ccccc2)c2ccccc2)c1 (configuration not stated),-4.1%,/,/,?,/
Cc1cc(C)c2c(c1)/C(=C/C(=O)c1ccc(Br)s1)C(=O)N2,?,-1.3%[38.3 µM],-0.2%,9.2µM*,0.1%
O=C1c2ccccc2C(=O)c2[nH]cnc21,0.3%,-1.5%,-0.4%,-15.8%,-0.3%
COC(=O)c1c(C)oc2ccc(N(C(=O)c3ccncc3)S(=O)(=O)c3ccccc3)cc12,?,3.8%,3.2%,/,-1.1%
CC(C)(C)Nc1nc(N2CCCC2)nc(N2CCCC2)n1,14.6µM*,10.9%,0.2%,?,-2.0%
O=c1[nH]c(O)c(/C=C2\C=Nc3ccc(Br)cc32)[nH]1,-5.7%,-0.9%,10µM*,19.1%,/
COC(=O)c1c(-c2ccc(C)cc2)csc1NC(=O)Cc1ccc(OC)c(OC)c1,-2.1%,-0.9%,-0.4%,18.4µM*,2.3%
CCSc1nnc(NC(=O)NC(CC)(C(F)(F)F)C(F)(F)F)s1,?,22.4µM*,1.7%,?,2.4%
O=C(CSc1nccn1-c1ccc(Cl)cc1)Nc1cccc2ccccc12,-2.2%,19.7%,-0.7%,/,1.1%
CCOC(=O)c1c(C)oc2ccc(N(C(=O)c3ccncc3)S(=O)(=O)c3ccc(F)cc3C)cc12,4.8%,-2.0%,-0.4%,?,-1.0%
CC(=O)Nc1sc(N/N=C/c2ccccc2)nc1-c1ccc(C)cc1,-3.6%,-0.2%,4.6%,12.2%,-0.4%
